Hits are enriched below; roughly 3.4% of the tested compounds scored in any of these assays.
MITF inh – human MITF inhibition, primary screen | O75030 | AlphaScreen MITF homodimerization, bead proximity signal | inhibition, % at 2.6 µM | hit rate 0.91% among 650,000 | AID 1259374; in the data active = inhibition above about 50%;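 also: 0% = vehicle wells with protein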
GPR151 ag – human GPR151 activation; activation, % at 11.2 µM; AID 1508602; PathHunter beta-arrestin GPR151 cells, luminescence; Q8TDV0; hit rate 1% among 650,000; in the data active = activation above about 4.9%;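 also: 0% = median of compound wells and 100% = cells with positive control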
TEAD-YAP block – TEAD-YAP interaction inhibition; hit rate 1.4% among 640,000; HEK-TIYL cells, TEAD-Gal4/YAP UAS-luciferase luminescence; inhibition, % at 9.12 µM; in the data active = inhibition above about 32%;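 also: 0% = median of test compound wells and 100% = reference inhibitor wells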
FBW7 act – activators of human E3 ligase FBW7 | Q969H0 | AlphaScreen FBW7–phospho-cyclin E peptide binding, activator screen | normalized activity (activation), % at 26.1 µM | hit rate 0.13% among 650,000; in the data active = normalized activity above about 1.9%;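 also: purified mutant Fbw7 with reduced substrate affinity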
Target sequence (Q969H0 whole entry, looked up): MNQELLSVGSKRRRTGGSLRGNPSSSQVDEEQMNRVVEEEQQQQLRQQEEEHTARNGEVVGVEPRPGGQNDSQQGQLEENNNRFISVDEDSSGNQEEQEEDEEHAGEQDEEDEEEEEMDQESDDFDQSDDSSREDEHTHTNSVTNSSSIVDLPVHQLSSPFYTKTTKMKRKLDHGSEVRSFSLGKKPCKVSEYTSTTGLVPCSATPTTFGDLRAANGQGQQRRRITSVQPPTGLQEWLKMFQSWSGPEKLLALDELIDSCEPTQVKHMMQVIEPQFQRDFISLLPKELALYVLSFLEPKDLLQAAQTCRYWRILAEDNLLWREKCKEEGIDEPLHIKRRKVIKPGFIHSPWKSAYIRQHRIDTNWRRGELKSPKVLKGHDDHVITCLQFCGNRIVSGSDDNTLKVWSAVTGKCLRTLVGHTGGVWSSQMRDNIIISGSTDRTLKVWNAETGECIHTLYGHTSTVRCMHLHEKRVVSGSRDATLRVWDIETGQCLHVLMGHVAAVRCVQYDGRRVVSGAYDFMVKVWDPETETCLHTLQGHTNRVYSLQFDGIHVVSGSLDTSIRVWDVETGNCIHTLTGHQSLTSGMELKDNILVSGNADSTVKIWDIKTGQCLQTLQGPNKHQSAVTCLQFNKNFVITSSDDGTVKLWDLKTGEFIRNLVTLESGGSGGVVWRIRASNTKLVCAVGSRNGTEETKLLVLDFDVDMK
MITF inh conf – confirmation of human MITF inhibitors; shares compounds with MITF inh; AlphaScreen MITF homodimerization, biotin/His-MITF beads; inhibition, % at 2.6 µM; hit rate 16% among 4,700; AID 1259372;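 active = inhibition above a cutoff derived from the DMSO control wells, cut at about 28% in these data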;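 also: 0% = MITF dimer wells with DMSO only; inhibitors lower the bead chemiluminescence by keeping MITF from dimerizing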
AlphaScreen DR – optically interferes with AlphaScreen signal in dose response. shares compounds with MITF inh. hit rate 6% among 480. AID 1259373. IC50, µM. AlphaScreen optical interference counterscreen, cell-free; call rule not given here
AlphaScreen intf2 – optically interferes with AlphaScreen signal | shares compounds with MITF inh | LysRS AlphaScreen counterscreen, signal interference, triplicate | inhibition, % at 2.6 µM | hit rate 7.6% among 4,700 | AID 1259376;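 active = inhibition above a cutoff derived from the DMSO control wells, cut at about 30% in these data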
The depositor's hits bear a star; . = no result given.

SMILES	MITF inh	GPR151 ag	TEAD-YAP block	FBW7 act	MITF inh conf	AlphaScreen intf2	others
COc1cccc(C(=O)NCCCc2ccccc2)c1OC	20.1	-0.3	-27.8	0.1	.	.
N=c1c(C(=O)NCc2ccco2)cc2c(=O)n3ccccc3nc2n1CCO	8.1	-2.5	1.2	-0.1	.	.
COc1ccc(C(=O)NCC2Cc3cc(-c4nc(C)cnc4C)ccc3O2)cc1OC (stereo unspecified)	3.5	-0.4	-8.9	0.1	.	.
O=S(=O)(c1ccccc1)N1CCN(Cc2cccc(Cl)c2)CC1	63.7*	0.1	2.2	0.2	8.3	18.5
CC(C)(C)C(=O)NC(=S)Nc1cccc([N+](=O)[O-])c1	57.7*	-1.6	-2.9	0.2	-7.5	-2.7
Cc1cccc(CN2CCN(CC3CC4C=CC3C4)CC2)c1 (stereo unspecified)	56.7*	-2.0	-10.2	0.1	6.8	18.6
CN(C)CCCN(CCCN(C)C)Cc1cccc2ccccc12	55.4*	0.6	-10.3	0.0	-2.4	-2.8
C/C(=N\Nc1ccc(S(=O)(=O)O)cc1)c1ccc([N+](=O)[O-])o1	60.1*	0.1	-1.6	-0.1	40.0*	2.2	AlphaScreen DR=>6.48
O=C(C1CCN(Cc2cccnc2)CC1)N1CCN(C/C=C/c2ccccc2)CC1	58.1*	1.0	16.3	-0.1	9.2	8.9
Cc1cccc(C(=O)N2CCN(c3oc(-c4ccc(Cl)cc4)nc3C#N)CC2)c1	74.9*	0.2	0.7	-0.1	5.8	-2.8
COc1ccc(OCCCN2CCN(c3ccccc3OC)CC2)cc1	80.6*	1.0	7.7	0.0	52.5*	39.4*
COc1ccccc1NC(=O)N1CCN(C)CC1	51.6*	-0.6	7.8	0.0	8.8	10.3
COc1cccc(CN(CCCN(C)C)C(=O)Nc2ccc(-c3cn[nH]c3)cc2OC)c1	-10.3	1.4	-12.0	0.1	.	.
Cn1c(SCC(=O)NC2CC2)nnc1-c1cccc(Cl)c1	19.5	2.0	2.5	0.7	.	.
CCCOc1ccc(OCCCNC(C)CC)cc1 (stereo unspecified)	23.2	0.5	7.8	0.0	.	.
Cc1cccc(N2NC(=O)/C(=C/c3ccc(-c4ccc(C(=O)O)cc4)o3)C2=O)c1	11.9	-1.6	1.4	0.0	.	.
Fc1ccc(CN2CCN(Cc3ccncc3)CC2)cc1	82.6*	-1.3	14.0	0.9	5.8	8.9
O=C(Nc1ccc2c(c1)C(=O)NC2=O)c1ccc([N+](=O)[O-])cc1Cl	16.9	-0.9	15.2	0.2	.	.
Nc1nnnn1/N=C/c1ccc(N2CCOCC2)cc1	10.9	-1.4	-22.7	0.6	.	.
CCc1ccc(NC(=O)Cn2nnc(C(=O)OC)c2C(=O)OC)cc1	52.2*	2.7	-1.4	0.0	-6.2	-2.7
COc1ccc(NC(=O)/C(C#N)=C/c2ccc(Br)o2)cc1	9.4	-0.4	-14.2	-0.1	.	.
CC1(C)CC(=O)C=C(NCC2NCCc3ccccc32)C1 (stereo unspecified)	-5.9	3.8	-3.9	-0.1	.	.
COC(=O)C1=C(C)NC2=C(C(=O)CC(c3cccs3)C2)C1c1cccs1 (stereo unspecified)	2.8	-0.2	4.3	0.1	.	.
O=C(COc1ccccc1F)Nc1nccs1	5.9	-8.1	-1.4	-0.1	.	.
O=C(NCCOc1ccccc1)c1ccc(-c2ccc(N3CCOCC3)nc2)s1	79.5*	-12.4	-31.6	0.3	3.3	2.4
SMILES	MITF inh	GPR151 ag	TEAD-YAP block	FBW7 act	MITF inh conf	AlphaScreen intf2	others
COc1ccc(CN2CCN(Cc3cccc(C)c3)CC2)c(OC)c1	68.8*	-1.5	-4.1	-0.2	-1.1	3.2
O=C(CN1CCN(Cc2nc(-c3ccccc3)cs2)CC1)NCc1ccco1	2.5	0.3	-11.3	-0.2	.	.
Cc1sc2nc(C)n3c(=O)n(CC(=O)NCc4ccco4)nc3c2c1C	51.1*	1.7	4.9	0.0	29.3*	8.9	AlphaScreen DR=>6.48
COc1cc(C(=O)Nc2cccnc2)ccc1OCc1ccccc1Cl	74.3*	0.5	-2.2	0.0	-3.5	-2.3
Fc1ccc(CN2CCN(C3CCCCCC3)CC2)cc1	64.5*	1.7	8.4	-0.2	15.7	21.0
CN(CCc1ccccc1)C1CCCN(C(=O)c2cn3ccsc3n2)C1 (stereo unspecified)	9.8	4.1	-7.2	-0.1	.	.
O=C(Nc1ccc(C(=O)Nc2ccc(C(=O)Nc3ccc(S(=O)(=O)O)c4cc(S(=O)(=O)O)cc(S(=O)(=O)O)c34)cc2)cc1)Nc1ccc(C(=O)Nc2ccc(C(=O)Nc3ccc(S(=O)(=O)O)c4cc(S(=O)(=O)O)cc(S(=O)(=O)O)c34)cc2)cc1	71.0*	1.3	.	-0.1	66.9*	7.0	AlphaScreen DR=>6.48
CN(C)CC(C)(C)CNCC(=O)Nc1ccc(F)c(F)c1F	69.8*	-0.4	0.8	0.1	0.8	-2.0
CCOC(=O)c1sc(NC(=O)C=C(C)C)nc1C	9.0	-0.6	-13.8	0.2	.	.
O=C(N/N=C/c1cc([N+](=O)[O-])ccc1O)N/N=C/c1cc([N+](=O)[O-])ccc1O	-0.7	0.9	-0.1	-0.5	.	.
CCC(=O)Oc1ccc(C(=O)NCCc2ccc(OC)c(OC)c2)cc1	8.1	-0.5	0.1	-0.1	.	.
Nc1nc(Cl)cc(NCCN2CCOCC2)n1	9.8	1.8	9.0	0.0	.	.
Cc1cc(C(C)(C)C)ccc1OCCN1CCN(C)CC1	86.7*	0.5	1.7	-0.2	27.1	19.8
O=C(NNC1=NCCC1)c1ccc(Br)cc1	4.8	0.3	-4.5	-0.1	.	.
O=C(Nc1ccc(S(=O)(=O)Nc2nccs2)cc1)C1(c2ccccc2)CCCC1	9.9	1.0	7.2	-0.1	.	.
COc1cccc(OC)c1C(=O)N1CCN(Cc2cccc(Br)c2)CC1	63.7*	-1.0	-0.3	0.3	-3.4	-6.5
O=C(/C(Br)=C/NCCCn1ccnc1)C(F)(F)F	64.8*	-0.4	5.8	-0.2	39.9*	99.1*
C=CCc1cc(C)ccc1OCCCN1CCCC1	54.8*	-0.5	12.7	0.0	0.1	8.6
CN(Cc1ccccc1)c1nc2nonc2nc1NCCN1CCCC(O)C1 (stereo unspecified)	-0.6	0.8	-5.1	0.0	.	.
Cc1ccc(C2CC(c3cccs3)=NN2C(=O)CSc2nnc(CNC(=O)c3cccs3)n2-c2ccccc2)cc1 (stereo unspecified)	12.1	0.1	5.0	0.2	.	.
O=C(CN1CCCN(CC(=O)NCc2ccccc2)CC1)NCc1ccccc1	93.0*	-0.4	-9.5	0.1	3.6	-2.4
CCC(C1=C(O)CC(C)(C)CC1=O)C1C(=O)CC(C)(C)CC1=O (stereo unspecified)	52.6*	-0.6	8.0	-0.1	2.2	1.1
O=C(Nc1ccc(C23CC4CC(CC(O)(C4)C2)C3)cc1)c1ccc(S(=O)(=O)N2CCCC2)cc1	-0.6	-1.1	0.8	0.0	.	.
CCOC(=O)N1CCN(C(=O)C2CCN(Cc3ccccc3OC)CC2)CC1	54.1*	-0.5	-3.8	0.2	2.3	16.8
COc1cc(OC)cc(C(=O)N2CCN(Cc3ccc(C(F)(F)F)cc3)CC2)c1	52.1*	-0.3	5.6	0.4	20.8	12.5
COc1cc(CN2CCN(Cc3ccccc3)CC2)cc(OC)c1O	79.2*	-1.8	3.6	-0.1	-35.3	-0.3
CCCCCCC(=O)Oc1ccc(-c2cnc3ccccc3n2)cc1	-0.9	-1.4	-3.8	0.1	.	.
